TRHR enhancer: allosterically enhances the human TRH receptor; P34981; TRHR cells, fluo-8 calcium fluorescence, EC20 TRH enhancement; actives 0.66% (n = 360,000); enhancement, % at 2 µM; in the data active = enhancement above about 30%; note: 0% is about no effect
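Enhancer read-out: after compound pinning and an initial kinetic agonist-mode read, an EC20 of TRH (10 nM final) was injected and fluo-8 calcium signal (Ex 480/Em 530) followed at 1 s/cycle for 100 cycles in TRHR-expressing cells.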
D1 antagonist: human D1 dopamine receptor antagonism; P21728; HEK293 TREx D1 cells, calcium flux, dopamine EC80; hits give low values; activity change, negative = inhibition, % at 10 µM; actives 3.2% (n = 360,000); AID 504652; in the data active = activity change below about -30%; note: % is set by controls: 0 for no effect and ±100 for the full control effect
Target sequence (P21728 whole entry, looked up): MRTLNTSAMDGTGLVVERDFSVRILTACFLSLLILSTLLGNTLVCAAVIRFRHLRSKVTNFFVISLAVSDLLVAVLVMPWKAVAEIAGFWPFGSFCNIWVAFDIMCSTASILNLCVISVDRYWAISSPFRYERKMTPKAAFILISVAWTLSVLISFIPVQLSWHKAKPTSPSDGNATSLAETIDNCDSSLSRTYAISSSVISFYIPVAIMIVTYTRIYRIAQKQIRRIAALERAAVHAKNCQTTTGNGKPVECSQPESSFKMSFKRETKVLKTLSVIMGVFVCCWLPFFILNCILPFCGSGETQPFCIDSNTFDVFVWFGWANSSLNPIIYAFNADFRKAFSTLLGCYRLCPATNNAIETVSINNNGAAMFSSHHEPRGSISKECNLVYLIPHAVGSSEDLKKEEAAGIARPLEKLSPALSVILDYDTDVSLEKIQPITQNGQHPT
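Antagonism measured as reduced calcium response to an EC80 dopamine addition following 180 s compound pre-read; cells were inducible HEK293 Trex D1 plated overnight at 30 C, read kinetically at 1 cycle/sec.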
TRHR agonist: activates the human TRH receptor; P34981; TRHR cells, calcium flux fluo-8, FDSS agonist mode; activation, % at 2 µM; actives 0.18% (n = 360,000); AID 493084; note: 0% is about no effect
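TRHR-expressing cells, plated overnight in medium with 10% serum, were loaded with fluo-8 calcium dye at room temperature. After a 10 s baseline, library compound was pin-added and calcium release was recorded kinetically (ex 480/em 530) as agonist response.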
D1 agonist: agonists of human D1 dopamine receptor. P21728. HEK293 T-REx D1 cells, calcium flux, agonist mode. activation, % at 2 µM. actives 1% (n = 360,000). AID 504660; note: 0% is about no effect
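Tetracycline-induced HEK293 TREx D1 cells, force-coupled to calcium signalling, were dye-loaded with a no-wash calcium kit. Compound was pin-added after a 10 s baseline. Fluorescence was read kinetically at 1 cycle/s for 180 s, with calcium rises flagged as agonism.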
D1 PAM: human D1 dopamine receptor positive modulation; P21728; HEK293 TREx D1 cells, calcium flux, dopamine EC20 potentiation; potentiation, % at 10 µM; actives 0.036% (n = 360,000); AID 504651; in the data active = potentiation above about 30%; note: 0% is about no effect
The depositor's hits bear a star; . = no result shown; ! = repeats disagree. Only some compounds are listed: those with a hit (about 4.7% of all), similar ones and a draw of the others. Cut-off read from the data, not from the text of the source, unless noted: active = activation above about 30%; inactive = the rest.

SMILES | TRHR enhancer | D1 antagonist | TRHR agonist | D1 agonist | D1 PAM
CN1CCN(C(=O)CCN2C(=O)/C(=C\c3ccc(Cl)cc3)SC2=S)CC1 | 1.0 | -43.5* | 1.0 | 16.0 | -2.6
CCCNC(=O)Cn1nc(-c2ccc(C)c(C)c2)c2cnc3ccc(OC)cc3c21 | 14.5 | -3.5 | -0.6 | 0.8 | -3.0
CCOC(=O)C1CCN(C(=O)c2ccc(CNS(=O)(=O)c3ccc(C)cc3)cc2)CC1 | 3.5 | -36.6* | -0.9 | 0.2 | -3.6
CCn1ncc(/C=N/NC(=O)c2ccc3c(c2)OCO3)c1C | 3.1 | -74.3* | 1.2 | 0.8 | -3.5
CCc1ccccc1NC(=O)Cn1c(C(=O)OC)cc2oc(C)cc21 | -3.9 | 5.4 | -0.1 | -0.3 | -1.9
COc1ccccc1CNC(=O)c1cc2c(s1)-c1ccccc1OC2 | 14.3 | -19.9 | 0.4 | 4.4 | -6.2
COc1ccc2c(Sc3ccc(Cl)cc3)c(C(=O)N3CCCCC3)[nH]c2c1 | -0.4 | -19.6 | -1.0 | 0.9 | -2.3
Cc1ccc(OCC(=O)N(Cc2ccco2)Cc2ccco2)cc1 | 1.7 | -15.2 | -1.3 | 2.0 | -1.6
CCc1nc(C)cn1S(=O)(=O)c1ccc(Cl)c(Cl)c1OC | -14.1 | 15.7 | 0.4 | 8.3 | -1.9
O=C(COC(=O)CNC(=O)c1cccc([N+](=O)[O-])c1)Nc1ccccc1OC(F)F | 33.7* | -7.8 | -0.6 | 4.3 | 1.7
CCc1ccc2[nH]c(=O)c(CN(Cc3ccccc3)Cc3nnnn3Cc3ccco3)cc2c1 | -0.6 | 7.2 | 0.9 | 5.1 | 3.5
COc1ccc(-c2cc(C(=O)Oc3ccc(Br)cc3)c3ccccc3n2)cc1 | 6.5 | 8.9 | 0.7 | 3.5 | 0.8
O=C(c1ccc(F)cc1)N1CCN(Cc2ccccc2)CC1 | 1.6 | -3.4 | 0.3 | 4.0 | -3.6
COc1ccc(OC)c(-c2nnc3n(Cc4ccc(C)cc4)c(=O)c4ccccc4n23)c1 | 1.6 | -5.7 | 0.4 | 0.7 | 0.6
CCOc1ccccc1NC(=O)C1=C(C)Nc2ncnn2C1c1ccc(C)o1 (configuration not stated) | -4.6 | 6.5 | -0.2 | -0.5 | -1.2
C=CCn1c(COc2ccc(OC)cc2)nc2ccccc21 | -1.2 | -34.8* | 0.0 | 1.4 | -4.2
CC(C)NC(=S)Nc1ccc2nc3n(c(=O)c2c1)CCCCC3 | 9.8 | -79.3* | -0.3 | 2.4 | -3.6
Cc1ccc(CN2C(=O)c3ccccc3Sc3ccc(C(=O)NCc4ccco4)cc32)cc1 | -4.6 | -4.5 | 0.4 | 2.6 | -1.3
O=C(CN1CCN(c2ccccc2)CC1)c1ccc2cc[nH]c2c1 | -3.5 | -36.0* | 3.7 | 5.4 | -5.7
CCN1C(=O)[C@H]2[C@@H](c3ccc(-c4cc(C(C)=O)cs4)cc3)N3CCC[C@@]3(C(=O)OC)[C@H]2C1=O | -4.9 | -31.1* | -0.3 | -1.1 | -8.6
Cc1ccc(C(=O)N/N=C/c2c(O)ccc3ccccc23)cn1 | 2.2 | 3.0 | 28.8 | 29.9 | -2.1
COc1ccc(NC(=O)CC2NCCNC2=O)c(OC)c1 (configuration not stated) | -1.2 | 2.1 | 0.0 | 0.1 | -3.1
COc1ccc(-c2noc(-c3nnn(-c4cc(C)ccc4C)c3N)n2)cc1 | -4.9 | -4.6 | 1.2 | 11.2 | -5.0
COc1ccc(Cn2ccc3nc(C)c(C(=O)Nc4cc(C)cc(C)c4)cc3c2=O)cc1 | 3.3 | -21.7 | 0.1 | 5.2 | -1.1
CCOc1ccc(OCc2cccc(C(=O)Nc3ccc(CN4CCCCC4)cc3)c2)cc1 | -2.5 | -30.5* | 2.9 | 37.6* | -8.8
SMILES | TRHR enhancer | D1 antagonist | TRHR agonist | D1 agonist | D1 PAM
Cc1cc(C)cc(NC(=O)C(=O)NCC(c2cccnc2)N2CCc3ccccc3C2)c1 (configuration not stated) | 1.9 | -5.1 | 0.2 | 0.8 | -0.6
Cc1ccc(-c2cc(C(=O)Nc3ccc(SC(F)F)cc3)no2)cc1F | -8.2 | 7.9 | 0.0 | 0.7 | 0.4
Cc1ccc(-c2[nH]c3cc(C(=O)NCCCn4ccnc4)ccc3c(=O)c2O)cc1 | 7.0 | -57.5* | 3.1 | 5.4 | -8.5
COC(=O)CN1C(=O)C(C)=C(c2ccc(C)cc2)S1(=O)=O | -4.0 | -36.3* | -0.7 | 0.8 | -6.0
CN(Cc1ccccc1)C1CCCN(C(=O)c2ccc(Cl)s2)C1 (configuration not stated) | 0.9 | -31.2* | -0.2 | 1.9 | -9.2
O=c1oc2cc(O)ccc2cc1-c1nc2c(s1)CCc1ccccc1-2 | -22.5 | -23.2 | 199.4* | 282.5* | -9.8
CC(=O)c1ccc(N2CCN(C(=O)c3n[nH]c4ccccc34)CC2)cc1 | -2.6 | -33.1* | -0.6 | 6.8 | 1.4
COc1ccc(CN(C)C(=O)c2ccc(OCC(=O)Nc3cccc(C(F)(F)F)c3)c(OC)c2)c(OC)c1 | 6.9 | -12.6 | -1.1 | 7.3 | -5.2
COC(=O)c1ccc2nc(C)cc(Nc3ccccc3C)c2c1 | -3.1 | -32.8* | -0.8 | 3.4 | -1.9
CCN1CCN(c2cc(N3CCc4ccccc4C3)c(F)cc2[N+](=O)[O-])CC1 | 1.5 | -40.2* | 0.9 | 6.3 | -9.5
CCCCc1ccc(NC(=O)CSc2nc3ccccc3nc2N2CCOCC2)cc1 | 7.4 | -2.8 | 4.5 | 5.9 | -3.7
Cc1ccc2c(c1)C1CN(C)CCC1N2C(=O)COc1ccc(N(C)S(=O)(=O)c2cccs2)cc1 (configuration not stated) | 3.2 | -35.8* | 1.1 | 13.3 | -13.9
COc1ccccc1CNC(=O)CCCn1c(=O)c2cccn2c2ccccc21 | -8.3 | -36.2* | -0.5 | 26.5 | -4.0
CCOc1ccc(CCNC(=O)c2[nH]c3cc(OC)ccc3c2Sc2ccccc2)cc1OCC | 10.2 | -1.5 | 0.3 | 3.2 | 4.3
CCC1=Nc2cc(C(=O)NC3CCCC3)ccc2Sc2ccc(Br)cc21 | -3.8 | -20.6 | -0.1 | 1.9 | -5.4
CCOc1ccc(-n2c(/C=C/c3cccc(F)c3)nc3cc(OC)c(OC)cc3c2=O)cc1 | -1.3 | 5.7 | -0.1 | -0.7 | -1.8
CNC(=O)c1c(NC(=O)c2ccc(S(=O)(=O)N3CCCc4ccccc43)cc2)sc2c1CCN(C)C2 | 33.7* | -57.4* | 17.8 | 18.7 | -11.9
Cc1ccccc1CNS(=O)(=O)c1ccccc1[N+](=O)[O-] | 32.1* | 6.1 | -0.5 | 1.3 | -3.9
CCn1cc(CN2CCC(C(=O)Nc3cccc(-c4cscn4)c3)CC2)cn1 | 3.7 | -0.2 | 0.2 | 2.1 | 1.1
